# The whole screen tested about 47,000 compounds, of which about 2,000 (4.3%) were called active. This is one part of a sample in which actives are shown more often than they occur. Values without a mark were called inactive. Cut-off read from the data, not from the text of the source: active = inhibition above about 30%; inactive = the rest.
# Biological target: Ubiquitin carboxyl-terminal hydrolase 8 (Homo sapiens) (UniProt P40818)
# Experiment: blocks human USP8 ubiquitin-rhodamine cleavage (AID 1645853)
# Conditions: purified USP8, Ub-rhodamine cleavage fluorescence, 30 min; at 20 µM; stronger effect = higher value
# Sequence of Ubiquitin carboxyl-terminal hydrolase 8 (Homo sapiens) (P40818 whole entry, looked up): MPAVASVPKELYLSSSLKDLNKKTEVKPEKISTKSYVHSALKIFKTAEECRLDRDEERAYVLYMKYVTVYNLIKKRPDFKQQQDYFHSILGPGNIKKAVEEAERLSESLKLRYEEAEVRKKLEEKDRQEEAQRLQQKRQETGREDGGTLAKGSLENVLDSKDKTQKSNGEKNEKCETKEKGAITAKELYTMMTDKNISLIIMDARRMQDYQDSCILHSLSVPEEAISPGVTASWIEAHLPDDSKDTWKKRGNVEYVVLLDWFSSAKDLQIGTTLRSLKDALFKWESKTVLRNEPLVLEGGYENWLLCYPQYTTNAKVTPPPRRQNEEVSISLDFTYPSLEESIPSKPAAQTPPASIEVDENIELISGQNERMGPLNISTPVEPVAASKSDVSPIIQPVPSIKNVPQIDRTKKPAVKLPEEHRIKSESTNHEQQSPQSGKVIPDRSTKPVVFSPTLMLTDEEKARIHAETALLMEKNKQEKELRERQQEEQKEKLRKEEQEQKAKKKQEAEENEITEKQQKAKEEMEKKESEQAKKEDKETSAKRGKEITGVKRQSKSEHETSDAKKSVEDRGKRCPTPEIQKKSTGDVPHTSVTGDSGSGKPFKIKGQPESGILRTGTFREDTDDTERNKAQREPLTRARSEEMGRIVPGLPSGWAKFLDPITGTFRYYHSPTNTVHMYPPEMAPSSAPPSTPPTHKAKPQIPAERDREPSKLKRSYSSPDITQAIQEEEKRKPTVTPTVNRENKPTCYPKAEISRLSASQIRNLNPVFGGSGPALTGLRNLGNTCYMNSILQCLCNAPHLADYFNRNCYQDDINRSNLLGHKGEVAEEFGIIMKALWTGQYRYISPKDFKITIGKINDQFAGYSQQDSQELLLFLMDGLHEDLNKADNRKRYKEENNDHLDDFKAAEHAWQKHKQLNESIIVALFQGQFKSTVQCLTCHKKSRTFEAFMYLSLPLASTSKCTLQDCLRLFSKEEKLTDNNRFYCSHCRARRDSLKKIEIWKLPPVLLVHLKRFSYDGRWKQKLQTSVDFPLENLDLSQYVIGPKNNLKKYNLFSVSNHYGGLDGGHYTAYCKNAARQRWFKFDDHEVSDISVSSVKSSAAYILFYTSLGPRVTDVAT
row,SMILES,inhibition
1,c1coc(CNc2nc(Nc3cccc4ccccc34)nc3ccccc23)c1,35.8% (active)
2,Cc1nc(C2CCCN2C(=O)c2ccc(OCC3CC3)nc2)no1 (centres undefined),5.37%
3,CN1[C@@H](CCC(=O)NCc2ccc(F)cc2)CNC(=O)[C@@H]2[C@H]1CCN2CC1CC1,-6.51%
4,O=S(=O)(Cc1nnc(-c2cc(Cl)cc(Cl)c2)o1)c1ccc(Cl)cc1,45.6% (active)
5,CC(C)=CCC(O)C1=CC(=O)c2c(O)ccc(O)c2C1=O (centres undefined),-234%
6,CC(=O)N[C@@]12CN(C)CC[C@@H]1[C@@H](c1ccccc1)N(CC(=O)Nc1cc(F)ccc1C)C2,-5.94%
7,CCOC(=O)c1cc2c(ccn2-c2ccc(F)cc2)n1Cc1ncc(C)c(OC)c1C,3.2%
8,O=C1CC(C(=O)Nc2ccccc2F)N=C(N2CCN(c3ccccc3F)CC2)N1 (centres undefined),3.41%
9,COc1ccc(C(=O)N2CCC(Cc3nc(-c4cnccn4)no3)CC2)cc1,6%
10,COc1ccccc1CNCc1c(C(=O)O)c(C)n(-c2ccccc2)c1C,27.6%
11,Cn1nc(C2CCCN(Cc3cc(F)cc(F)c3)C2)c2nccnc21 (centres undefined),32.7% (active)
12,Cc1ccc(CC(=O)Nc2nnc(C3CC(=O)N(c4ccc(C)c(C)c4)C3)s2)cc1 (centres undefined),35.8% (active)
13,CC1CCc2c(sc3ncnc(OCc4cccc([N+](=O)[O-])c4)c23)C1 (centres undefined),-36.3%
14,Cc1nn2c(S(=O)(=O)Nc3cccc(F)c3C)c(C)nc2s1,19.1%
15,Cc1oc(CNC(=O)Cc2ccc(Cl)cc2)nc1C(=O)N1CCC(C)CC1,0.0949%
16,Nc1nc(N2CCCC2)nc2c1CCN(Cc1ccc3ncccc3c1)C2,-7.44%
17,O=C(Cc1cccc(F)c1)NC1(c2nc(C3CC3)no2)CCCCC1,5.33%
18,Cn1nc(C(=O)Nc2ccc(F)cc2)c(=O)c2ccccc21,-3.42%
19,O=[N+]([O-])c1ccc(S(=O)(=O)N2CCN(c3nc4ccccc4s3)CC2)cc1,-0.0867%
20,Cc1nonc1C(=O)NCC(=O)N1Cc2ccccc2OC2(CCOCC2)C1,20.5%
21,C[C@H](NC(=O)c1ccc2c(c1)OCO2)c1nc2cc(-c3ccc(F)cc3)ncn2n1,18%
22,COc1cccc(-n2c(=O)c(C(=O)NC(C)c3ccccc3)c(O)c3cccnc32)c1 (centres undefined),81.5% (active)
23,COCCn1c(=O)[nH]c2cc(C(=O)N3CCC(Cc4ccccc4)CC3)ccc2c1=O,-0.0121%

row,SMILES,inhibition
1,CC(=O)c1ccc(NC(=O)Cn2c(=O)n(-c3ccccc3)c3ncccc32)cc1,10.4%
2,CC(C)(C)n1nc(C2CC2)c(Br)c1NC(=O)c1ccccc1F,20.5%
3,C=C1CCC2[C@](C)(CCC[C@]2(C)C(=O)OC)[C@H]1CCc1ccoc1CNCC(=O)O (some centres undefined),-5.45%
4,CCOC(=O)c1cc(S(=O)(=O)Nc2ccc(OC)c(Cl)c2)cn1C,11.8%
5,O=S(=O)(c1ccccc1)N1CCCCCC1C1CCN(Cc2nc(C3CC3)no2)CC1 (centres undefined),-3.93%
6,C=C1CCC2[C@](C)(CCC[C@]2(C)C(=O)OC)[C@H]1CCc1ccoc1/C=C/C(=O)O (some centres undefined),63.4% (active)
7,COc1ccccc1CNC(=O)c1ccc(-n2nc(C)c3c2CCCC3=O)cc1,1.29%
8,Cc1ccc(Nc2nc(O)c(CC(=O)Nc3ccc(C(C)C)cc3)s2)cc1C,-0.936%
9,Cc1[nH]c(C)c(S(=O)(=O)NC2CC2)c1-c1nc(C2CC2)no1,-17.3%
10,CCOc1ccc2c(c1)c(=O)c(C(=O)c1ccccc1)cn2CC(=O)Nc1ccc(OC)cc1,93.8% (active)
11,COc1ccc2nc3c(cc2c1)CN(Cc1ccccc1)C(=O)O3,20.1%
12,Cc1ccc(-c2cn3ccn(-c4ccc(C)cc4C)c(=O)c3n2)cc1,43% (active)
13,COc1ccc(-c2noc(-c3ccc(N(C)Cc4ccco4)nn3)n2)cc1,35.7% (active)
14,CC(C)NS(=O)(=O)c1ccc(NC(=O)c2cccnc2)cc1,4.16%
15,O=C(Cc1csc(NC(=O)c2ccc(=O)[nH]c2)n1)NCc1ccco1,-11.3%
16,O=C(c1ccc(Cl)cc1)N1CCSc2cc(Cl)ccc21,12%
17,Nc1ccccc1-c1nnc(Cc2ccccc2)c(=O)[nH]1,-0.271%
18,COc1ccc(CN2Cc3ccccc3OC3(CCC(CO)CC3)C2)c(F)c1 (centres undefined),-66.5%
19,CC(Nc1nnc(Cc2ccccc2)c(=O)[nH]1)c1ccccc1 (centres undefined),85.5% (active)
20,COc1cccc(CNC(=O)c2ccc(-c3cncnc3)nc2)c1,-15.9%
21,Cc1cc(NC(C)C)n2ncc(-c3ccc(Cl)cc3)c2n1,-13.7%
22,O=C(Cc1ccc(F)cc1)Nc1ccccc1Cc1ccccc1,19.3%
23,Cc1ccc(CNC(=O)CCCn2c(=O)c3sccc3n(CC(=O)OCc3ccccc3)c2=O)cc1,63.4% (active)

row,SMILES,inhibition
1,CCCN1CCN(c2ccc(C(=O)O)cc2NS(=O)(=O)c2cc(F)ccc2F)CC1,84.9% (active)
2,CCS(=O)(=O)N1CC(=O)N(c2cccc(OC)c2)C(C)(C(=O)NCc2ccccc2)C1 (centres undefined),-0.355%
3,O=C(NC1CCN(Cc2ccccc2)CC1)c1cn2c(n1)CCCC2,-18.5%
4,O=c1c(S(=O)(=O)N2CCCC2)cccn1Cc1cc(=O)n2ccccc2n1,-4.28%
5,CCCCc1nc2sc3c(SCC(=O)NCc4ccccc4)ncnc3c2c2c1CCC2,-1.42%
6,COc1ccc(C(=O)NCC(c2cccnc2)S(=O)(=O)c2ccc(C)cc2)cc1OC (centres undefined),-8.69%
7,COc1ccc(CCNC(=O)CCCn2c(=O)c3ccccc3n(CC(=O)OCc3ccccc3)c2=O)cc1OC,1.77%
8,CC(C)(C)c1nn(-c2ccccc2)c2[nH]c(=O)c(CNCCc3ccccc3)cc12,85% (active)
9,Nc1c(-c2ccc(Cl)cc2)cnc2c(-c3ccccc3)c(COc3ccccc3)nn12,-0.15%
10,CCOc1ccc(NC(=O)Cn2cc(C(=O)c3ccc(Cl)cc3)c(=O)c3cc(OC)ccc32)cc1,-4.68%
11,N#Cc1cccc(S(=O)(=O)N2CCC3(CC2)OC(=O)Nc2ccccc23)c1,10.6%
12,Cc1nn(CC(=O)c2cc(C)n(-c3ccc4c(c3)OCO4)c2C)c(C)c1[N+](=O)[O-],58.8% (active)
13,Cn1c(=O)c2c(ncn2Cc2nnc(-c3ccccc3)o2)n(C)c1=O,64.8% (active)
14,O=C(c1cnccn1)N1CC(C(=O)N2CCCC2)C1,0.517%
15,Cc1ccc(N2CC(c3nnc(NC(=O)CCCc4ccccc4)s3)CC2=O)cc1 (centres undefined),-58.7%
16,Cc1ccc(-n2c(C)nnc2SCC(=O)NC2CC2)cc1,1.76%
17,O=C1c2ccccc2-c2nnc(-c3ccc(Oc4ccccc4)cc3)cc21,14.8%
18,Cc1ccc(NC(=O)NCc2nnnn2-c2ccccc2)cc1C,0.496%
19,CS(=O)(=O)N(Cc1ccccc1F)c1ccc(Oc2ccc(N(Cc3ccccc3F)S(C)(=O)=O)cc2)cc1,0.186%
20,O=C(C1COc2ccccc2O1)N1CCN(c2nc(C(F)(F)F)nc3ccccc23)CC1 (centres undefined),11.8%
21,COc1ccc(C(=O)N2CCc3cc4ccccc4nc32)cc1OC,-4.03%
22,CN(C)c1ccc(S(=O)(=O)NCC(=O)NCC2CCCCC2)cc1[N+](=O)[O-],-110%
23,Nc1cc(C2CCN(C(=O)Cc3ccc(F)cc3)CC2)no1,1.13%

row,SMILES,inhibition
1,O=C(O)c1c2c(nc3ccccc13)/C(=C/c1ccc(F)cc1)CCC2,35.2% (active)
2,O=C(NCC1CC1)[C@H]1C[C@@H]2CN(CC3CC3)C[C@H]1O2,-27.5%
3,CN1CC(c2nc3ccccc3n2Cc2ccccc2)CC1=O (centres undefined),-1.18%
4,CCN1CCN(c2nc(F)c3c(c2F)S(=O)(=O)CCN3CC2CCCO2)CC1 (centres undefined),25.6%
5,COc1cccc(CNC(=O)Cn2cnc(S(=O)(=O)N3CCCC3)c2)c1,19%
6,CCOc1ccccc1NC(=O)COc1cccc2c1OC(C)(C)C2,8.84%
7,CC1CN(C(=O)c2ccc(-n3cccn3)c(C#Cc3ccccn3)c2)CC(C)O1 (centres undefined),-93.1%
8,O=C(NCCc1c[nH]c2ccccc12)c1cc2cc(Cl)ccc2o1,16.2%
9,COc1cccc(NC(=O)c2nnn(Cc3nc(-c4cccc(C)c4)oc3C)c2N)c1,-2.67%
10,Cn1c(=O)c(N2CCC(C(=O)NCc3ccc(F)cc3)CC2)nc2cccnc21,7.77%
11,O=C(Nc1ccccc1)N1CCN(c2ncccc2-c2nnc(C3CC3)o2)CC1,-5.37%
12,COCCn1c(=O)[nH]c2cc(C(=O)NCc3ccc(Cl)cc3)ccc2c1=O,-1.21%
13,Cc1cc(C)cc(C(=O)N2CCN(c3nnc4ccccn34)CC2)c1,-9.4%
14,COc1ccc(-c2c(C)noc2C)cc1S(=O)(=O)NC1CCCC1,-9.12%
15,CCC(Oc1ccccc1)C(=O)NCc1ccc2c(c1)OCO2 (centres undefined),-79.7%
16,CCc1cccc(C)c1NC(=O)Cn1nc2ccc(C(=O)NCc3ccccc3)cn2c1=O,74.5% (active)
17,Cc1csc(C2(NC(=O)Cc3cc(C)on3)CCCC2)n1,74.9% (active)
18,Cc1noc(C)c1S(=O)(=O)NCc1ccc2c(c1)CCN2C(=O)C(C)C,21.9%
19,Cc1ccnc(C2CN(C(=O)CCn3cnc4ccccc43)CCO2)n1 (centres undefined),19.3%
20,O=C(Cc1c(Cl)cccc1Cl)NCc1cccc(C(F)(F)F)c1,49.9% (active)

# Source: PubChem BioAssay AID1645853 (Buhrlage Lab, Dana-Farber Cancer Institute and Novartis …, 2021)
